{"source": "PubChem BioAssay", "key": {"[1]": {"target": "Cell division control protein 42 homolog (Homo sapiens) (UniProt P60953)", "sequence (P60953 whole entry, looked up)": "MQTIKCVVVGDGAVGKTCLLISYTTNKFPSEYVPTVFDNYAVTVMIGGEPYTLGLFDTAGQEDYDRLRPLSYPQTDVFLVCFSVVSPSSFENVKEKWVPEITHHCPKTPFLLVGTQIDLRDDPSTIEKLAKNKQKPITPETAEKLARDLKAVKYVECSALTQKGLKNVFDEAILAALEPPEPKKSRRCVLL", "assay": "inhibition of fluorescent GTP binding to constitutively active Cdc42 – biochemical, multiplex bead flow cytometry, Bodipy-FL-GTP, dose response (AID 1333;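 active = fitted half-maximal concentration within the tested dose range, moderate curve steepness, a statistically real signal drop, and little compound fluorescence or tag-binding interference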)"}, "[2]": {"target": "Cell division control protein 42 homolog (Homo sapiens) (UniProt P60953)", "assay": "inhibition of fluorescent GTP binding to wildtype Cdc42 – biochemical, multiplex bead flow cytometry, Bodipy-FL-GTP, dose response (AID 1334;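 active = fitted half-maximal concentration within the tested range, moderate curve steepness, significant signal drop, and little compound fluorescence or bead-linkage interference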)", "settings": "bead-based flow cytometry, Bodipy-FL-GTP binding to GST-Cdc42; at 100 µM (top of the series) unless noted"}, "[3]": {"target": "GTPase HRas (Homo sapiens) (UniProt P01112)", "sequence (P01112 whole entry, looked up)": "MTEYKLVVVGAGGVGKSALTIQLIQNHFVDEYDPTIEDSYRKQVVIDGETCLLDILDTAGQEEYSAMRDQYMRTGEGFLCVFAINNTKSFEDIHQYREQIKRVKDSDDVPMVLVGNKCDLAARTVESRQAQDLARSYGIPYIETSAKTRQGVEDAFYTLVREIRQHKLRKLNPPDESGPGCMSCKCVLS", "assay": "Ras wt fluorescent GTP loading blockade – biochemical, wildtype, multiplex bead flow cytometry, dose response (AID 1335)", "settings": "bead-based flow cytometry, Bodipy-GTP binding to GST-Ras; at 100 µM (top of the series) unless noted"}, "[4]": {"system": "Ras-related protein Rab-7a (dog), GTP binding", "assay": "blockers of fluorescent GTP binding to Rab7 – biochemical, wildtype, multiplex bead flow cytometry, dose response (AID 1336; call rule not given here)"}, "[5]": {"target": "Ras-related C3 botulinum toxin substrate 1 (Homo sapiens) (UniProt P63000)", "assay": "inhibition of wildtype Rac1 nucleotide loading – biochemical, multiplex bead flow cytometry, dose response (AID 1340;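 active = dose curve with midpoint inside tested range, moderate steepness, plateau gap beyond fit error, low compound glow and bead-link interference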)", "settings": "GST-Rac1 beads, Bodipy-FL-GTP binding; at 100 µM (top of the series) unless noted"}, "[6]": {"target": "GTPase HRas (Homo sapiens) (UniProt P01112)", "assay": "blockade of GTP loading onto mutant Ras – biochemical, activated mutant, multiplex bead flow cytometry, dose response (AID 1341;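 active = dose-response curve with midpoint inside the tested range, moderate steepness, significant amplitude and little compound fluorescence or bead-attachment interference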;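 also: GST-tagged constitutively activated Ras mutant immobilized on beads and multiplexed with other GTPases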)"}}, "note": "For part of these data: Entries with a potency or affinity are not part of this list. Activity calls are given as the source filed them.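 The calls were made as follows, unless noted: active = fitted half-maximal concentration within 10 nM to 100 µM, steepness 0.5 to 2, significant signal drop, low assay interference; inactive = the rest.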"}
{"smiles": "O=C(O)c1cc(-c2ccc(/C=C3/SC(=S)N(Cc4ccccc4)C3=O)o2)ccc1Cl", "values": [{"measurement": "outcome", "setting": "[1]", "value": "inactive"}, {"measurement": "fluorescence, percent of control (lower = inhibition)", "setting": "[2]", "value": 31.5, "unit": "%"}, {"measurement": "GTP binding, percent of control", "setting": "[3]", "value": 61.5, "unit": "%"}, {"measurement": "outcome", "setting": "[4]", "value": "inactive"}, {"measurement": "GTP binding signal, raw median fluorescence (lower = inhibition) (MCF (arbitrary fluorescence units))", "setting": "[5]", "value": 154}, {"measurement": "outcome", "setting": "[6]", "value": "inactive"}]}
{"smiles": "CCOC(=O)c1cc2c(N)c(C(=O)c3ccc(Br)cc3)sc2[nH]c1=O", "values": [{"measurement": "outcome", "setting": "[1]", "value": "inactive"}, {"measurement": "fluorescence, percent of control (lower = inhibition)", "setting": "[2]", "value": 29, "unit": "%"}, {"measurement": "GTP binding, percent of control", "setting": "[3]", "value": 69.1, "unit": "%"}, {"measurement": "outcome", "setting": "[4]", "value": "inactive"}, {"measurement": "GTP binding signal, raw median fluorescence (lower = inhibition) (MCF (arbitrary fluorescence units))", "setting": "[5]", "value": 145}, {"measurement": "outcome", "setting": "[6]", "value": "inactive"}]}
{"smiles": "Cc1cc(C(F)F)n2nc(C(=O)Nc3ccc(S(=O)(=O)N4CCCCCC4)cc3)nc2n1", "values": [{"measurement": "outcome", "setting": "[1]", "value": "inactive"}, {"measurement": "fluorescence, percent of control (lower = inhibition)", "setting": "[2]", "value": 36.8, "unit": "%"}, {"measurement": "GTP binding, percent of control", "setting": "[3]", "value": 82.1, "unit": "%"}, {"measurement": "outcome", "setting": "[4]", "value": "inactive"}, {"measurement": "GTP binding signal, raw median fluorescence (lower = inhibition) (MCF (arbitrary fluorescence units))", "setting": "[5]", "value": 257}, {"measurement": "outcome", "setting": "[6]", "value": "inactive"}]}
{"smiles": "COc1ccc(-c2nn3c(-c4ccccn4)nnc3s2)cc1OC", "values": [{"measurement": "outcome", "setting": "[1]", "value": "inactive"}, {"measurement": "fluorescence, percent of control (lower = inhibition)", "setting": "[2]", "value": 43, "unit": "%"}, {"measurement": "GTP binding, percent of control", "setting": "[3]", "value": 52.9, "unit": "%"}, {"measurement": "outcome", "setting": "[4]", "value": "inactive"}, {"measurement": "GTP binding signal, raw median fluorescence (lower = inhibition) (MCF (arbitrary fluorescence units))", "setting": "[5]", "value": 137}, {"measurement": "outcome", "setting": "[6]", "value": "inactive"}]}
{"smiles": "O=C(O)c1cccc(NCc2ccc3c(c2)OCO3)c1", "values": [{"measurement": "outcome", "setting": "[1]", "value": "inactive"}, {"measurement": "fluorescence, percent of control (lower = inhibition)", "setting": "[2]", "value": 64.9, "unit": "%"}, {"measurement": "GTP binding, percent of control", "setting": "[3]", "value": 88.8, "unit": "%"}, {"measurement": "outcome", "setting": "[4]", "value": "inactive"}, {"measurement": "GTP binding signal, raw median fluorescence (lower = inhibition) (MCF (arbitrary fluorescence units))", "setting": "[5]", "value": 41.9}, {"measurement": "outcome", "setting": "[6]", "value": "inactive"}]}
{"smiles": "O=C(COc1ncnc2cc([N+](=O)[O-])ccc12)NCc1ccc2c(c1)OCO2", "values": [{"measurement": "outcome", "setting": "[1]", "value": "inactive"}, {"measurement": "fluorescence, percent of control (lower = inhibition)", "setting": "[2]", "value": 42.7, "unit": "%"}, {"measurement": "GTP binding, percent of control", "setting": "[3]", "value": 56.9, "unit": "%"}, {"measurement": "outcome", "setting": "[4]", "value": "inactive"}, {"measurement": "GTP binding signal, raw median fluorescence (lower = inhibition) (MCF (arbitrary fluorescence units))", "setting": "[5]", "value": 118}, {"measurement": "outcome", "setting": "[6]", "value": "inactive"}]}
{"smiles": "Cc1cccc(CNc2nc(C)ccc2C(=O)O)c1", "values": [{"measurement": "outcome", "setting": "[1]", "value": "inactive"}, {"measurement": "fluorescence, percent of control (lower = inhibition)", "setting": "[2]", "value": 60.7, "unit": "%"}, {"measurement": "GTP binding, percent of control", "setting": "[3]", "value": 218, "unit": "%"}, {"measurement": "outcome", "setting": "[4]", "value": "inactive"}, {"measurement": "GTP binding signal, raw median fluorescence (lower = inhibition) (MCF (arbitrary fluorescence units))", "setting": "[5]", "value": 58}, {"measurement": "outcome", "setting": "[6]", "value": "inactive"}]}
{"smiles": "CCOC(=O)c1cc(C(=O)OCC)c(=O)[nH]c1N1CCCC1", "values": [{"measurement": "outcome", "setting": "[1]", "value": "inactive"}, {"measurement": "fluorescence, percent of control (lower = inhibition)", "setting": "[2]", "value": 31.6, "unit": "%"}, {"measurement": "GTP binding, percent of control", "setting": "[3]", "value": 72.4, "unit": "%"}, {"measurement": "outcome", "setting": "[4]", "value": "inactive"}, {"measurement": "GTP binding signal, raw median fluorescence (lower = inhibition) (MCF (arbitrary fluorescence units))", "setting": "[5]", "value": 262}, {"measurement": "outcome", "setting": "[6]", "value": "inactive"}]}
{"smiles": "COCCOC(=O)c1c(C)oc2ccc(OC(=O)c3ccc4c(c3)OCO4)cc12", "values": [{"measurement": "outcome", "setting": "[1]", "value": "inactive"}, {"measurement": "fluorescence, percent of control (lower = inhibition)", "setting": "[2]", "value": 31.7, "unit": "%"}, {"measurement": "GTP binding, percent of control", "setting": "[3]", "value": 83.9, "unit": "%"}, {"measurement": "outcome", "setting": "[4]", "value": "inactive"}, {"measurement": "GTP binding signal, raw median fluorescence (lower = inhibition) (MCF (arbitrary fluorescence units))", "setting": "[5]", "value": 262}, {"measurement": "outcome", "setting": "[6]", "value": "inactive"}]}
{"smiles": "COc1ccccc1OCCn1cc(C(=O)O)c2cccc(C)c21", "values": [{"measurement": "outcome", "setting": "[1]", "value": "inactive"}, {"measurement": "fluorescence, percent of control (lower = inhibition)", "setting": "[2]", "value": 50.6, "unit": "%"}, {"measurement": "GTP binding, percent of control", "setting": "[3]", "value": 200, "unit": "%"}, {"measurement": "outcome", "setting": "[4]", "value": "inactive"}, {"measurement": "GTP binding signal, raw median fluorescence (lower = inhibition) (MCF (arbitrary fluorescence units))", "setting": "[5]", "value": 55.9}, {"measurement": "outcome", "setting": "[6]", "value": "inactive"}]}
{"smiles": "Nc1[nH]nc2ncc3cc4ccccc4nc3c12", "values": [{"measurement": "outcome", "setting": "[1]", "value": "inactive"}, {"measurement": "fluorescence, percent of control (lower = inhibition)", "setting": "[2]", "value": 34.1, "unit": "%"}, {"measurement": "GTP binding, percent of control", "setting": "[3]", "value": 71.9, "unit": "%"}, {"measurement": "outcome", "setting": "[4]", "value": "inactive"}, {"measurement": "GTP binding signal, raw median fluorescence (lower = inhibition) (MCF (arbitrary fluorescence units))", "setting": "[5]", "value": 153}, {"measurement": "outcome", "setting": "[6]", "value": "inactive"}]}
{"smiles": "Cc1ccn2c(NCc3ccc4c(c3)OCO4)c(-c3ccc(O)cc3)nc2c1", "values": [{"measurement": "outcome", "setting": "[1]", "value": "inactive"}, {"measurement": "fluorescence, percent of control (lower = inhibition)", "setting": "[2]", "value": 60.4, "unit": "%"}, {"measurement": "GTP binding, percent of control", "setting": "[3]", "value": 75, "unit": "%"}, {"measurement": "outcome", "setting": "[4]", "value": "inactive"}, {"measurement": "GTP binding signal, raw median fluorescence (lower = inhibition) (MCF (arbitrary fluorescence units))", "setting": "[5]", "value": 0}, {"measurement": "outcome", "setting": "[6]", "value": "inactive"}]}
{"smiles": "O=C(O)c1ccc(COc2cccc(Cl)c2)o1", "values": [{"measurement": "outcome", "setting": "[1]", "value": "inactive"}, {"measurement": "fluorescence, percent of control (lower = inhibition)", "setting": "[2]", "value": 60.1, "unit": "%"}, {"measurement": "GTP binding, percent of control", "setting": "[3]", "value": 87, "unit": "%"}, {"measurement": "outcome", "setting": "[4]", "value": "inactive"}, {"measurement": "GTP binding signal, raw median fluorescence (lower = inhibition) (MCF (arbitrary fluorescence units))", "setting": "[5]", "value": 32.8}, {"measurement": "outcome", "setting": "[6]", "value": "inactive"}]}
{"smiles": "COC(=O)c1c(N2C(=O)[C@H]3[C@@H](C2=O)[C@]2(C(=O)Nc4c2ccc(C)c4C)N2CCC[C@@H]32)sc(C)c1C", "values": [{"measurement": "outcome", "setting": "[1]", "value": "inactive"}, {"measurement": "fluorescence, percent of control (lower = inhibition)", "setting": "[2]", "value": 55.3, "unit": "%"}, {"measurement": "GTP binding, percent of control", "setting": "[3]", "value": 71.4, "unit": "%"}, {"measurement": "outcome", "setting": "[4]", "value": "inactive"}, {"measurement": "GTP binding signal, raw median fluorescence (lower = inhibition) (MCF (arbitrary fluorescence units))", "setting": "[5]", "value": 0}, {"measurement": "outcome", "setting": "[6]", "value": "inactive"}]}
{"smiles": "CCOC(=O)c1c2c3c(cccc3[nH]c1=O)C(=O)c1ccccc1-2", "values": [{"measurement": "outcome", "setting": "[1]", "value": "inactive"}, {"measurement": "fluorescence, percent of control (lower = inhibition)", "setting": "[2]", "value": 35.5, "unit": "%"}, {"measurement": "GTP binding, percent of control", "setting": "[3]", "value": 77.9, "unit": "%"}, {"measurement": "outcome", "setting": "[4]", "value": "inactive"}, {"measurement": "GTP binding signal, raw median fluorescence (lower = inhibition) (MCF (arbitrary fluorescence units))", "setting": "[5]", "value": 176}, {"measurement": "outcome", "setting": "[6]", "value": "inactive"}]}
{"smiles": "COc1cc(C(=O)OCC(=O)Nc2ccc3c(c2)OC(F)(F)O3)ccc1OCc1c(C)noc1C", "values": [{"measurement": "outcome", "setting": "[1]", "value": "inactive"}, {"measurement": "fluorescence, percent of control (lower = inhibition)", "setting": "[2]", "value": 52.4, "unit": "%"}, {"measurement": "GTP binding, percent of control", "setting": "[3]", "value": 53.9, "unit": "%"}, {"measurement": "outcome", "setting": "[4]", "value": "inactive"}, {"measurement": "GTP binding signal, raw median fluorescence (lower = inhibition) (MCF (arbitrary fluorescence units))", "setting": "[5]", "value": 186}, {"measurement": "outcome", "setting": "[6]", "value": "inactive"}]}
